# Source: the supplement of paper PMC11732987, “Enantioselective OTUD7B fragment discovery through chemoproteomics screening and high-throughput optimisation” (Communications Chemistry, 2025)
# Values without a mark were called inactive.
# What was measured:
# Experiment in all cases: log2 ratio of Biotin-Ahx-Ub-VS probe labelling (fragment/DMSO); higher = less target engagement (more negative = stronger competition), active = hit call of the paper (q ≤ 0.05, log2 ratio ≤ -1)
# Conditions in all cases: compound concentration: 200 uM; treatment time: 3 h
# ALG13 = target: T1, ALG13 (UniProt Q9NP73)
# T1 sequence (whole entry): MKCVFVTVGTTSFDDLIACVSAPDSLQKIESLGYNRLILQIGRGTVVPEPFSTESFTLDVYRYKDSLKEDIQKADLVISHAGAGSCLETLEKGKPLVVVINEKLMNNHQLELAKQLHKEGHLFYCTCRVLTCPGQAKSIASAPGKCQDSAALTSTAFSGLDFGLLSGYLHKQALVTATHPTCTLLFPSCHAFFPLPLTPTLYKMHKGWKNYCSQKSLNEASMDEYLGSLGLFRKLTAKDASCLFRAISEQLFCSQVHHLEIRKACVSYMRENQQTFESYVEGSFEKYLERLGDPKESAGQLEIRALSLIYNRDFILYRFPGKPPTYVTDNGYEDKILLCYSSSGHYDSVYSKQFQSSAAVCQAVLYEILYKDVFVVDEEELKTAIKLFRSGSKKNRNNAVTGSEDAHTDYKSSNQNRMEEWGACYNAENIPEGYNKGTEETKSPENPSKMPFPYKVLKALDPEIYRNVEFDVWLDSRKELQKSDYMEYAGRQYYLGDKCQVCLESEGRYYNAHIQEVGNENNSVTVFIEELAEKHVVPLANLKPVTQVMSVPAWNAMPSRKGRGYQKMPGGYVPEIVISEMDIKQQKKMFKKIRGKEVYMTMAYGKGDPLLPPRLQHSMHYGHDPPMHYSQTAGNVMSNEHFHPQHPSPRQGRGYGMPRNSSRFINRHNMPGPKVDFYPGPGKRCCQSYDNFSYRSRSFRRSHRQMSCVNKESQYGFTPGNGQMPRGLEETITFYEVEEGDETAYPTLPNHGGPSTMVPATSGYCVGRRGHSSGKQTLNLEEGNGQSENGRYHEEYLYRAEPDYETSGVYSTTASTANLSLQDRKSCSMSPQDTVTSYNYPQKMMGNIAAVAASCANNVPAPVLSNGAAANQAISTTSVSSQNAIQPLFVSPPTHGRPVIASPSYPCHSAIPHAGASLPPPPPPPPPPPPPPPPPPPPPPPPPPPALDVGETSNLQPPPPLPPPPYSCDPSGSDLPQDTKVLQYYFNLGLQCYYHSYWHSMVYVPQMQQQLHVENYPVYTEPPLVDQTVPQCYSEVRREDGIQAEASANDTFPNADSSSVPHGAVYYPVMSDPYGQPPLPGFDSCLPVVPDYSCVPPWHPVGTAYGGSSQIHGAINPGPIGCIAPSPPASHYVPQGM
# Method in brief: (§1)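 Fragment (200 µM) or vehicle was incubated for 3 h with triplicate HEK293T lysate samples of 495 µg, which were then treated with Biotin-Ahx-Ub-VS at 0.5 µM final for 1 h. Labelled DUBs were enriched on NeutrAvidin, digested with LysC and trypsin, and analysed by diaPASEF LC-MS/MS. Values are average log2 fragment/vehicle ratios from an unpaired t-test on global-median-normalised Spectronaut label-free quantities, using proteins with ≥2 unique peptides.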
# ATXN3 = ATXN3 (UniProt P54252)
# Chain of ATXN3 (P54252 whole entry): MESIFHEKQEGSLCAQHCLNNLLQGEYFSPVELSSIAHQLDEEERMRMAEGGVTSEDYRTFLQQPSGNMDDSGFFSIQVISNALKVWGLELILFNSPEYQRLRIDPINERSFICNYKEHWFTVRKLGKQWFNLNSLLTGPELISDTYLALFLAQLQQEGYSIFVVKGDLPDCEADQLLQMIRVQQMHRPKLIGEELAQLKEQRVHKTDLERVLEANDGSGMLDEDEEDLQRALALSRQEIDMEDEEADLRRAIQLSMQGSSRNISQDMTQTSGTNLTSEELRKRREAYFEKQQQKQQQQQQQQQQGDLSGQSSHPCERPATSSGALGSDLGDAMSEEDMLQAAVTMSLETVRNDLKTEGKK
# Method in brief: as §1
# BAP1 = target: T2, BAP1 (UniProt Q92560)
# T2 sequence (whole entry): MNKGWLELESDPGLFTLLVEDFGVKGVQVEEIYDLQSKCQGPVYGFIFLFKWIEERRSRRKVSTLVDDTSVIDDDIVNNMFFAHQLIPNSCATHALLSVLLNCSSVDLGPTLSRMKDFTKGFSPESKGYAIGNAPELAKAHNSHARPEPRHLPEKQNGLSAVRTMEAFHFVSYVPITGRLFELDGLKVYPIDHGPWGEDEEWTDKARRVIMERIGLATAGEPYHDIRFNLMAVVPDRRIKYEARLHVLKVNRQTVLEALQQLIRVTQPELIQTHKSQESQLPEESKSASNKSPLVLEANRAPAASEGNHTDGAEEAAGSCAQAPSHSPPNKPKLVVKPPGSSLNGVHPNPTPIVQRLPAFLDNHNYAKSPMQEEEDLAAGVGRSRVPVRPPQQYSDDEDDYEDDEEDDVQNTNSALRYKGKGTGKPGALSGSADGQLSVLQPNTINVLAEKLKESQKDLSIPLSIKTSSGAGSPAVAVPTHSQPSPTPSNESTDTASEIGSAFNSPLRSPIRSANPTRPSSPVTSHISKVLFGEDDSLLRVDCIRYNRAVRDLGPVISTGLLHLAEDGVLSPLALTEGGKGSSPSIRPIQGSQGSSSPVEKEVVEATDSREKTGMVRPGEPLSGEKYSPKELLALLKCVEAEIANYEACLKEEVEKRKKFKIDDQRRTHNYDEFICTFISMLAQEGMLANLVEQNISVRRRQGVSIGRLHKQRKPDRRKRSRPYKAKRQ
# Method in brief: as §1
# EIF3F = EIF3F (UniProt O00303)
# Chain of EIF3F (O00303 whole entry): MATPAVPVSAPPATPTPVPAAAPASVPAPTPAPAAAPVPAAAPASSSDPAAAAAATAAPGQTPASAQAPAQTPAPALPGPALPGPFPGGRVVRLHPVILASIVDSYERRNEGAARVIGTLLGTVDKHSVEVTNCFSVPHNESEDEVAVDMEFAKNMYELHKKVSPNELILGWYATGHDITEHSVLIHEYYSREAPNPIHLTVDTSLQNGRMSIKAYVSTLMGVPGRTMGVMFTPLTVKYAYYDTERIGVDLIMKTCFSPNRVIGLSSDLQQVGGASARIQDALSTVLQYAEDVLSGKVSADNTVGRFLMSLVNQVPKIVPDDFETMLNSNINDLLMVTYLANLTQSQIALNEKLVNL
# Method in brief: as §1
# EIF3H = EIF3H (UniProt O15372)
# Chain of EIF3H (O15372 whole entry): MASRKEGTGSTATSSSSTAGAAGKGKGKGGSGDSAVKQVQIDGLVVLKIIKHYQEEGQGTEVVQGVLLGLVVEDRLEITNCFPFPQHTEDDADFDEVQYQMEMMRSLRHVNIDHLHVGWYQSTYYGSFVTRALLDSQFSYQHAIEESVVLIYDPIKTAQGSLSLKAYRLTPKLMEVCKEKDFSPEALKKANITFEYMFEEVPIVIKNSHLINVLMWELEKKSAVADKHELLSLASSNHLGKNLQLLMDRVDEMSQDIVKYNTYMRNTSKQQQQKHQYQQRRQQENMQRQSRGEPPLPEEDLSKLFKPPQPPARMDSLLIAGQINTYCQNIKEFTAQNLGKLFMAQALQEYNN
# Method in brief: as §1
# FAM105A = target: T3, FAM105A (UniProt Q9NUU6)
# T3 sequence (whole entry): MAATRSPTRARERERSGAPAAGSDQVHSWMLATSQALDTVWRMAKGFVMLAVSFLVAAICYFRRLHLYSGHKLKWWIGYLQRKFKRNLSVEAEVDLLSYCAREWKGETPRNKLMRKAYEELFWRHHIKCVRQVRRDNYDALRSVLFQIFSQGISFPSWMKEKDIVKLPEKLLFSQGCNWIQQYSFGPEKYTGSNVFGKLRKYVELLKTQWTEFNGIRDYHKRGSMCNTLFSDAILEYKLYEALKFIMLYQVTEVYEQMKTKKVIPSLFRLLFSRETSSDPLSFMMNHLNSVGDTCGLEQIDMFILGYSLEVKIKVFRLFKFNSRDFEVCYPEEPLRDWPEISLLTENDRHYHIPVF
# Method in brief: as §1
# OTUB1 = OTUB1 (UniProt Q96FW1)
# Chain of OTUB1 (Q96FW1 whole entry): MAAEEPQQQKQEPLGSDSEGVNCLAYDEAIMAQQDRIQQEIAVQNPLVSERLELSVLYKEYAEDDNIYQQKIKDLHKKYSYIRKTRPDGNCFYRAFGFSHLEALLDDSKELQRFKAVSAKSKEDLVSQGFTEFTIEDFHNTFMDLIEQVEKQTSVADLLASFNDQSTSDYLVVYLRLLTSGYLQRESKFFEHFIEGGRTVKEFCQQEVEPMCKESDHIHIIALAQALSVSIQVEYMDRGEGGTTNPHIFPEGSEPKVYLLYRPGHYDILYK
# Method in brief: as §1
# OTUD4 = target: T4, OTUD4 (UniProt Q01804)
# T4 sequence (whole entry): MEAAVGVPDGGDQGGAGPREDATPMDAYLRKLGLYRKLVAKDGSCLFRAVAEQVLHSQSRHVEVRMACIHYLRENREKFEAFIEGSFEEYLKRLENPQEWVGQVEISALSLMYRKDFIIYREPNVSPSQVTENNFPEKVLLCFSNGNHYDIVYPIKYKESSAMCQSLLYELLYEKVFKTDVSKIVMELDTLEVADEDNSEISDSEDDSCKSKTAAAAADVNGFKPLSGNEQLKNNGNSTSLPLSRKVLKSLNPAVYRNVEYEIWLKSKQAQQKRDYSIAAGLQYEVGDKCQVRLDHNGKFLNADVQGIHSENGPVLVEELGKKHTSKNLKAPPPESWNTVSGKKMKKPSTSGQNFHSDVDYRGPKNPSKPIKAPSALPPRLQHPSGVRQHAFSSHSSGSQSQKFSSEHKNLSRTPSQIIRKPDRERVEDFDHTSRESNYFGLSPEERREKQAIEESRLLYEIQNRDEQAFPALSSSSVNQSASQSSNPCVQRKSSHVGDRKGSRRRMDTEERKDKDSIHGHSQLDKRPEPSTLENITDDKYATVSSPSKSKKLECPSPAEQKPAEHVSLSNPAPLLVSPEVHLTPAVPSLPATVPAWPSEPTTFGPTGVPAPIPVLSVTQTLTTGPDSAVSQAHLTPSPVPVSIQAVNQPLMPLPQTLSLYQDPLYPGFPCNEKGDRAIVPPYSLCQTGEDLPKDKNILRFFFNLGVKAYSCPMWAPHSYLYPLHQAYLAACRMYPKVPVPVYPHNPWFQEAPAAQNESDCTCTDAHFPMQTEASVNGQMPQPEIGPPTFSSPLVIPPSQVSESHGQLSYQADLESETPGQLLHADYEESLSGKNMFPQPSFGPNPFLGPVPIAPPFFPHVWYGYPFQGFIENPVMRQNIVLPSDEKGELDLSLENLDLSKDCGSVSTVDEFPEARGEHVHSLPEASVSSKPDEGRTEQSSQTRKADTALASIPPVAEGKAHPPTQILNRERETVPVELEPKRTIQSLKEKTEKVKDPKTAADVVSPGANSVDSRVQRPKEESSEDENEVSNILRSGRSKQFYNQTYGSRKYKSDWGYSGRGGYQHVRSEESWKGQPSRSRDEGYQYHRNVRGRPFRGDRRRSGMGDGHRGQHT
# Method in brief: as §1
# OTUD5 = target: T5, OTUD5 (UniProt Q96G74)
# T5 sequence (whole entry): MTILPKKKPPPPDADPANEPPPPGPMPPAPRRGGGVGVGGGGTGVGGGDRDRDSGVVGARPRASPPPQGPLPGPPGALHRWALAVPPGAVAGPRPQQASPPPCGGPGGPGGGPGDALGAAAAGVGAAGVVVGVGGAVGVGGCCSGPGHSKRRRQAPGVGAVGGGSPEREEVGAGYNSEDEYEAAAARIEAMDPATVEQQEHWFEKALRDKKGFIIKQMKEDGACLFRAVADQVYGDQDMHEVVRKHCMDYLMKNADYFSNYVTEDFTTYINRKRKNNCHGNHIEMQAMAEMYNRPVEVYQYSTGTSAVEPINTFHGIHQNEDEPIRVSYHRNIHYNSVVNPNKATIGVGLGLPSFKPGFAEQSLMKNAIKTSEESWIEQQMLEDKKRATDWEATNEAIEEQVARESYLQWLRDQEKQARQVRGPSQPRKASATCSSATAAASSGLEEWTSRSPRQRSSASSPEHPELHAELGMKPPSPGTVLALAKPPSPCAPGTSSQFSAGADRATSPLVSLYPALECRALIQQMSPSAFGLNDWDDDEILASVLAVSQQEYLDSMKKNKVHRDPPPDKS
# Method in brief: as §1
compound,measurement,setting,value
Cl.O=C(CCl)N1CC(c2ccc(Br)cn2)C1,log2 ratio of Biotin-Ahx-Ub-VS probe labelling,ALG13,0.23
same,log2 ratio of Biotin-Ahx-Ub-VS probe labelling,ATXN3,-0.38
same,log2 ratio of Biotin-Ahx-Ub-VS probe labelling,BAP1,-1.49 (active)
same,log2 ratio of Biotin-Ahx-Ub-VS probe labelling,EIF3F,-0.158
same,log2 ratio of Biotin-Ahx-Ub-VS probe labelling,EIF3H,0.134
same,log2 ratio of Biotin-Ahx-Ub-VS probe labelling,FAM105A,0.0979
same,log2 ratio of Biotin-Ahx-Ub-VS probe labelling,OTUB1,-0.157
same,log2 ratio of Biotin-Ahx-Ub-VS probe labelling,OTUD4,-0.553
same,log2 ratio of Biotin-Ahx-Ub-VS probe labelling,OTUD5,-0.45
